# Source: PubChem
# NPR2 activator – GC-B (human) receptor activation. 370,000 tested, 0.11% active. activation, % at 10 µM. P20594. HEK293-GC-B cells, CNP EC30, cGMP TR-FRET; 0% at EC30 CNP, 100% saturating CNP;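 active = activation at 10 µM reaching about 35% in either raw or pattern-adjusted values, limit read from the data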
# Rev-erbA mod – Rev-erb alpha (human) modulation; Rev-erbα–FITC-DNA binding, fluorescence polarization, 90 min; activity, % at 10 µM; 370,000 tested, 0.79% active; P20393;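 active = activity above about 14%, limit read from the data; passing the limit was not always enough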;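 also: 0% = DMSO wells with 35 nM protein and 100% = DMSO wells with 750 nM protein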
# V-ATPase pH – yeast V-ATPase proton transport regulation by pHLuorin; response, % at 10 µM; S. cerevisiae, pHLuorin cytosolic pH fluorescence; 350,000 tested, 0.37% active; in the data active = response mostly above about 7.3%, no sharp cut-off; inactive = mostly below about 5.4%; also: actives read high
# PG9 binder – PG9 antibody binding by small molecule. TR-FRET gp120-PG9 antibody binding. inhibition, % at 6.7 µM. 360,000 tested, 0.43% active; in the data active = inhibition above about 8.5%
# GC-A act – GC-A (human) enzyme activation. P16066. HEK293 GC-A cells, cGMP TR-FRET, EC30 ANP; 0% at EC30 ANP, 100% saturating ANP. activation, % at 10 µM. 370,000 tested, 0.14% active; in the data active = activation above about 40%
# PG9 binder conf – PG9 antibody binding, confirmed. shares compounds with PG9 binder. TR-FRET PG9 antibody binding, biochemical. inhibition, % at 6.7 µM. 1,500 tested, 90% active. AID 651571; in the data active = inhibition above about 9%
# PGV04 Ab binding – counter-screen for PG9 binders: binding control antibody PGV04. shares compounds with PG9 binder. 1,500 tested, 95% active. inhibition, % at 6.7 µM. TR-FRET PGV04 antibody-gp120 binding, biochemical; in the data active = inhibition above about 9.5%
# PG9 bind DR – PG9 antibody binding, dose response; 95 tested, under 10 active; shares compounds with PG9 binder; TR-FRET PG9 antibody-gp120 binding inhibition; IC50, µM; in the data active = IC50 below about 10 µM
# PGV04 DR counter – binds control antibody PGV04 in PG9 counter-screen. shares compounds with PG9 binder. TR-FRET binding to control antibody PGV04. IC50, µM. 95 tested, 20% active. AID 651937
# PG126 binding DR – counter-screen for PG9 binders: binding to control antibody PG126; shares compounds with PG9 binder; TR-FRET binding to antibody PG126, counterscreen; IC50, µM; 95 tested, 20% active; AID 651939
# Active calls of the source: *; / = no result shown. The list is not random: actives were taken first. Their share in the collection is about 1.6%. Rule as the data show it, unless noted: active = IC50 below about 9 µM; inactive = the rest.
SMILES,NPR2 activator,Rev-erbA mod,V-ATPase pH,PG9 binder,GC-A act,PG9 binder conf,PGV04 Ab binding,others
S=c1[nH]nc(-c2cccc(Br)c2)o1,-8,-6,1,27*,0,28*,39*,
CCOC(=O)CC[C@@]1(C(=O)OCC)C[C@@H](CC(=O)NCCCN2CCCC2=O)C(=O)N2CCCC=C21,-6,1,/,/,1,/,/,
CCCC(=O)N1CCC[C@]2(CC[C@@H](CCC(=O)OCC)O2)C1,12,-6,/,/,2,/,/,
Nc1nc(NCc2ccco2)nc(Nc2ccccc2)c1[N+](=O)[O-],-5,-1,3,-1,1,/,/,
COc1ccc2oc(=O)c(C(=O)NCc3ccc(C)cc3)cc2c1,9,4,-8,8.8*,-4,16*,24*,
COc1cccc(OCc2nn3c(=O)c(-c4ccccc4)nnc3s2)c1,-1,18,-4,12*,-1,19*,35*,
N#Cc1c(-c2cccs2)nc(SCc2ccc(Cl)cc2)[nH]c1=O,12,0,-2,47*,30,50*,61*,
Cc1ccc(-n2c(SCC(N)=O)nc3c(c2=O)C2(CCCC2)Cc2ccccc2-3)cc1,10,-3,8,11*,5,23*,32*,
CC(=O)Nc1ccc(-c2nnc(SCC(=O)Nc3ccc4c(c3)oc3ccccc34)n2C)cc1,-7,-1,-7,1,-2,/,/,
Cc1onc(-c2ccccc2)c1C(=O)Nc1cccc2nsnc12,4,16,-43,66*,3,72*,81*,
CCCCn1nnc(NC(=O)c2sc3cc(Cl)ccc3c2Cl)n1,6,-3,1,14*,12,26*,36*,
O=C(C1=C(O)C(=O)N(CC2CCCO2)C1c1ccccc1F)c1ccco1 (stereo unspecified),6,-2,6,9.8*,18,16*,20*,
COc1cc(/C=C/C(=O)OCC(=O)Nc2ccccc2Cl)cc(OC)c1OC,1,-11,5,23*,5,27*,41*,
CC(C)CCc1noc(CN(C)CCC2CCOCC2)n1,0,4,-1,-1,4,/,/,
CC(C)CCNC(=O)C1COC(O)(C(Cc2ccccc2)NC(=O)[C@@H](NC(=O)OCc2ccccc2)C(C)C)CN1 (stereo partly specified),-4,-2,/,/,-2,/,/,
Cc1cc(N2CCOCC2)n2ncc(-c3ccccc3)c2n1,3,3,-2,0,4,/,/,
COc1ccccc1C(=O)NC1CCCCN(Cc2cccc(F)c2)C1=O (stereo unspecified),-2,-11,/,/,-1,/,/,
O=C(C1CCN(c2ncnc3c2sc2cccc(F)c23)CC1)N1CCN(C(=O)C2CCCO2)CC1 (stereo unspecified),-9,-5,/,/,6,/,/,
Cc1ccc(S(=O)(=O)c2cn(CC(=O)Nc3ccccc3)c3ccc(F)cc3c2=O)cc1,5,-8,-2,14*,0,17*,25*,
COc1cccc(NC(=O)CSc2nc3scc(C)c3c(=O)[nH]2)c1,-5,8,-2,26*,4,29*,43*,
CC(c1ccccc1)n1cc(C(=O)N2CCCC2)nn1 (stereo unspecified),7,-5,/,/,1,/,/,
COc1cccc(N2C(=NC(=O)c3ccccc3)SC3CS(=O)(=O)CC32)c1 (stereo unspecified),0,9,1,11*,-8,10*,14*,
